This is an account of results in the supplement of paper PMC9262897, “Low-cost anti-mycobacterial drug discovery using engineered E. coli” (Nature Communications, 2022).

Structures are written as SMILES. Structures can show the parent of a compound that is named as a salt. ± gives the standard deviation of the averaged measurements.

For the assay, the system named is E. coli TESEC Alr+ wild-type control. The assay is described as follows: growth (OD600 after 10 h); higher = more growth (less inhibition). To be noted: compound 0.1 mM; raw OD600 reference: median of DMSO wells 0.241, cell-free background 0.041. The procedure: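 TESEC Mtb Alr E. coli, or the Alr+ wild-type control, in 384-well plates with Prestwick library compounds at 0.1 mM and 1% DMSO, across arabinose induction levels of 1E3 to 1E7 nM. Growth is read as OD600 after 10 h at 37 °C in triplicate biological replicates.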
For `CC(=O)Oc1cccc2c1C(=O)c1c(OC(C)=O)cc(C(=O)O)cc1C2=O` [Diacerein], the growth came to 0.122 ± 0.0032.
Then `COc1ccc(-c2cc(=S)ss2)cc1` [Anethole-trithione], with 0.182 ± 0.013.
The result for `O=C(O)Cc1ccccc1Nc1c(Cl)cccc1Cl` [Diclofenac sodium] reads 0.1279 ± 0.00065; that for `CCN1CCC[C@H]1CNC(=O)c1c(O)c(Cl)cc(Cl)c1OC` [Raclopride], 0.173 ± 0.014.
In turn, `COc1ccc(C[C@@H]2c3cc(OC)c(OC)cc3CC[N@+]2(C)CCC(=O)OCCCCCOC(=O)CC[N@@+]2(C)CCc3cc(OC)c(OC)cc3[C@H]2Cc2ccc(OC)c(OC)c2)cc1OC` [Cisatracurium besylate] yielded a growth of 0.188 ± 0.0083.
`CN(C)CCOC(=O)C(c1ccccc1)C1(O)CCCC1` (centres undefined) [Cyclopentolate hydrochloride] had a growth of 0.219 ± 0.0068.
On to `CCCCOc1ccc(C(=O)CCN2CCCCC2)cc1` [Dyclonine hydrochloride], for which the growth was determined as 0.208 ± 0.004.
The result for `CC[C@H]1OC(=O)[C@H](C)[C@@H](O[C@H]2C[C@@](C)(OC)[C@@H](O)[C@H](C)O2)[C@H](C)[C@@H](O[C@@H]2O[C@H](C)C[C@H](N(C)C)[C@H]2O)[C@](C)(O)C[C@@H](C)/C(=N\OCOCCOC)[C@H](C)[C@@H](O)[C@]1(C)O` [Roxithromycin] reads 0.0423 ± 0.0011; that for `CCOC(=O)O[C@]1(C(=O)OCCl)CC[C@H]2[C@@H]3CCC4=CC(=O)C=C[C@]4(C)[C@H]3[C@@H](O)C[C@@]21C` [Loteprednol etabonate], 0.135 ± 0.003.
`c1ccc2c(CC3=NCCN3)cccc2c1` [Naphazoline hydrochloride] yielded a growth of 0.231 ± 0.0088.
Then `O=C(N/N=C/c1ccc([N+](=O)[O-])o1)c1ccc(O)cc1` [Nifuroxazide], with 0.148 ± 0.0071.
`COCCOC(=O)C1=C(C)NC(C)=C(C(=O)OC/C=C/c2ccccc2)C1c1cccc([N+](=O)[O-])c1` (centres undefined) [Cilnidipine] registered a growth of 0.275 ± 0.0065.
The result for `CCN(CC)CCOC(=O)c1ccc(N)cc1` [Procaine hydrochloride] reads 0.254 ± 0.0063; that for `COc1cccc(N(C)C(=S)Oc2ccc3c(c2)CCCC3)n1` [Liranaftate], 0.213 ± 0.0062; that for `CC(C)(Sc1cc(C(C)(C)C)c(O)c(C(C)(C)C)c1)Sc1cc(C(C)(C)C)c(O)c(C(C)(C)C)c1` [Probucol], 0.248 ± 0.0044.
Then `C[C@@H]1[C@H](O)[C@@H](C)/C=C/C=C/C=C/C=C/C=C/C=C/C=C/[C@H](O[C@@H]2O[C@H](C)[C@@H](O)[C@H](N)[C@@H]2O)C[C@@H]2O[C@](O)(C[C@@H](O)C[C@@H](O)[C@H](O)CC[C@@H](O)C[C@@H](O)CC(=O)O[C@H]1C)C[C@H](O)[C@H]2C(=O)O` [Amphotericin B], with 0.316 ± 0.0027; and `C[C@@H](O)[C@H]1C(=O)N2C(C(=O)O)=C(S[C@@H]3CN[C@H](C(=O)N(C)C)C3)[C@H](C)[C@H]12` [Meropenem], with 0.0404 ± 0.00057.
`CC1CCc2cc(F)cc3c(=O)c(C(=O)O)cn1c23` (centres undefined) [Flumequine] displayed a growth of 0.0491 ± 0.00083.
Then `O=C1CC2(CCCC2)CC(=O)N1CCCCN1CCN(c2ncccn2)CC1` [Buspirone hydrochloride], with 0.2005 ± 0.002; and `CC[C@]12CCCN3CCc4c(n(c5ccccc45)[C@@](O)(C(=O)OC)C1)[C@@H]32` [Vincamine], with 0.235 ± 0.0064; and `N#CC(c1ccc(Cl)cc1)c1c(Cl)cc(-n2ncc(=O)[nH]c2=O)cc1Cl` (centres undefined) [Diclazuril], with 0.0414 ± 0.00047.
The result for `CCOC(=O)[C@H](CCc1ccccc1)N[C@H]1CCc2ccccc2N(CC(=O)O)C1=O` [Benazepril HCl] reads 0.245 ± 0.011; that for `C[C@H](CCC(=O)O)[C@H]1CC[C@H]2[C@@H]3[C@H](O)C[C@@H]4C[C@H](O)CC[C@]4(C)[C@H]3CC[C@]12C` [Chenodiol], 0.247 ± 0.0086.
The result for `CC(=O)CC(c1ccccc1)c1c(O)c2ccccc2oc1=O` (centres undefined) [Warfarin] reads 0.251 ± 0.012; that for `O=C1CN(/N=C/c2ccc(-c3ccc([N+](=O)[O-])cc3)o2)C(=O)N1` [Dantrolene sodium salt], 0.2259 ± 0.00093; that for `Nc1nc2c(ncn2COC(CO)CO)c(=O)[nH]1` [Ganciclovir], 0.236 ± 0.0046.
The molecule `Cc1ccc(C(=O)c2cc(O)c(O)c([N+](=O)[O-])c2)cc1` [Tolcapone] came in with a growth of 0.04277 ± 0.00032.
As for `Fc1ccc([C@@H]2CCNC[C@H]2COc2ccc3c(c2)OCO3)cc1` [Paroxetine Hydrochloride], the growth worked out at 0.178 ± 0.0068.
The result for `COc1ccc(CN2CCN(C(c3ccc(F)cc3)c3ccc(F)cc3)CC2)c(OC)c1OC` [Lomerizine hydrochloride] reads 0.119 ± 0.0034; that for `C[C@@H]1C[C@H]2[C@@H]3CCC4=CC(=O)C=C[C@]4(C)[C@@]3(Cl)[C@@H](O)C[C@]2(C)[C@@]1(OC(=O)c1ccco1)C(=O)CCl` [Mometasone furoate], 0.203 ± 0.0057; that for `Cc1cccc(Nc2ccncc2S(=O)(=O)NC(=O)NC(C)C)c1` [Torsemide], 0.222 ± 0.005.
The result for `COc1nc(C)nc(Cl)c1NC1=NCCN1` [Moxonidine] reads 0.241 ± 0.011; that for `NC(=O)c1cccnc1` [Nicotinamide], 0.2773 ± 0.0019.
`NCCCC(O)(P(=O)(O)O)P(=O)(O)O` [Alendronate sodium] returned a growth of 0.259 ± 0.0047.
The result for `NNC(=O)c1ccncc1` [Isoniazid] reads 0.242 ± 0.0073; that for `CC(C)OC(=O)C(C)(C)Oc1ccc(C(=O)c2ccc(Cl)cc2)cc1` [Fenofibrate], 0.219 ± 0.0026; that for `CCC[C@@H]1C[C@@H](C(=O)N[C@@H]([C@H]2O[C@H](SC)[C@H](O)[C@@H](O)[C@H]2O)[C@@H](C)O)N(C)C1` [Lincomycin hydrochloride], 0.0958 ± 0.0084.
The result for `CS(=O)(=O)OCCCCOS(C)(=O)=O` [Busulfan] reads 0.241 ± 0.017; that for `CC[C@H]1OC(=O)C[C@@H](O)[C@H](C)[C@@H](O[C@@H]2O[C@H](C)[C@@H](O[C@H]3C[C@@](C)(O)[C@@H](O)[C@H](C)O3)[C@H](N(C)C)[C@H]2O)[C@@H](CC=O)C[C@@H](C)C(=O)/C=C/C(C)=C/[C@@H]1CO[C@@H]1O[C@H](C)[C@@H](O)[C@@H](OC)[C@H]1OC` [Tylosin], 0.04133 ± 5.8e-05.
